This is one part of the list. How many sequences the whole screen found active is unknown.
Molecular target: furin, P09958
Assay: furin cleavage Z-score vs untreated control; higher = more cleavage, active = 3.5 or more, inactive = 1 or less, 8 variable residues between constant flanks
Procedure, shortened: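 Furin-free reactions served as the baseline for the cleavage Z-score, which is the log read count lowess-adjusted and scaled by median absolute deviation. Counts came from released DNA, adapter-tagged by PCR and sequenced. Purified furin had cut 8-mer peptides fused to a cDNA oligonucleotide on magnetic beads during 7.5, 15 or 30 min at 1:10 enzyme:substrate.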
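Note: purified furin at 1:10 enzyme:substrate in 50 mM HEPES pH 7.5.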

Chain of furin, P09958 (P09958 whole entry): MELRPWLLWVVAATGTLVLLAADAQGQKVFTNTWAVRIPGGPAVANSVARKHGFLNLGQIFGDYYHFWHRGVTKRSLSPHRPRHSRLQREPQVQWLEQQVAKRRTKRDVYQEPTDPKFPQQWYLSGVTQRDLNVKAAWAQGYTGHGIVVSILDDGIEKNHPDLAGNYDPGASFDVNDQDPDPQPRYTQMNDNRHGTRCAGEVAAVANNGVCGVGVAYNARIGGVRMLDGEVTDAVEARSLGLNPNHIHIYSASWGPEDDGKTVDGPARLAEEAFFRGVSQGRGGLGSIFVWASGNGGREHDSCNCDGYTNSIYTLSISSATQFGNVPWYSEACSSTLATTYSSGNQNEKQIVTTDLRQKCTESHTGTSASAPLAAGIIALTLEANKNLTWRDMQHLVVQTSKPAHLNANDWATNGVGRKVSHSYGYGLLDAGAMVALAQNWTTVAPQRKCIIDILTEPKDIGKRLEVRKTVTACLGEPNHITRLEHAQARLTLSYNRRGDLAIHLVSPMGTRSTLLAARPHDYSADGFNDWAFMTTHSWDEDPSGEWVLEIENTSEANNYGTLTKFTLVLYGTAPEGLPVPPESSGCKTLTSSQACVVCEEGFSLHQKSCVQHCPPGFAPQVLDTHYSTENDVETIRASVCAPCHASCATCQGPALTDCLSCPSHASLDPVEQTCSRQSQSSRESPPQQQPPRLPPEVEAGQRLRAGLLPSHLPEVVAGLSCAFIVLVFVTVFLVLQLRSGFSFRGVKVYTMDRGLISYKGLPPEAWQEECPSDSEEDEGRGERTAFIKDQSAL

| Sequence | furin cleavage Z-score (7.5 min) | furin cleavage Z-score (15 min) | furin cleavage Z-score (30 min) |
| --- | --- | --- | --- |
| CALGIGTVLDAGNASASA [HC824] | -0.583 (inactive) | 0.0553 (inactive) | -0.254 (inactive) |
| CAVVCCSMFYAGNASASA [HC2067] | -1.42 (inactive) | 0.168 (inactive) | -1.67 (inactive) |
| CARYFRKRRGAGNASASA [FS-960] | 10.2 (active) | 11.6 (active) | 9.02 (active) |
| CAKKERRPRGAGNASASA [FS-671] | 1.59 | 2.08 | 0.765 (inactive) |
| CAISYRFPRGAGNASASA [FS-37] | 4.87 (active) | 7.38 (active) | 6.94 (active) |
| CAGAGNNTLHAGNASASA [HC447] | -0.871 (inactive) | 0.802 (inactive) | -0.559 (inactive) |
| CADATYSRCGAGNASASA [HC456] | 0.156 (inactive) | 1.42 | 0.00204 (inactive) |
| CAKVPCHRPSAGNASASA [HC2314] | 1.64 | 0.0197 (inactive) | 0.762 (inactive) |
| CARRSRLKRAAGNASASA [FS-496] | 11.4 (active) | 11.7 (active) | 8.87 (active) |
| CARRVRCSGAAGNASASA [FS-2802] | -0.409 (inactive) | 0.495 (inactive) | 0.927 (inactive) |
| CAAEQFKQKAAGNASASA [HC1023] | 0.841 (inactive) | 0.435 (inactive) | -1.43 (inactive) |
| CARRSRCIRAAGNASASA [FS-1405] | 9.51 (active) | 10.1 (active) | 8.44 (active) |
| CALGRRTKRAAGNASASA [FS-50] | 9.24 (active) | 10.5 (active) | 6.44 (active) |
| CALGNIIMFAAGNASASA [HC1575] | -0.725 (inactive) | -1.13 (inactive) | -0.0117 (inactive) |
| CALGSRYKKAAGNASASA [FS-819] | -0.0568 (inactive) | -0.0472 (inactive) | -0.113 (inactive) |
| CAAENRALRLAGNASASA [FS-113] | 0.559 (inactive) | -1.89 (inactive) | 1.32 |
| CAAEIRLKRAAGNASASA [FS-1442] | 9.68 (active) | 9.78 (active) | 8.4 (active) |
| CAVCWTVYHGAGNASASA [HC699] | -0.241 (inactive) | 1.41 | -1.21 (inactive) |
| CAEVVTSTPVAGNASASA [HC2239] | -0.71 (inactive) | -0.517 (inactive) | -0.991 (inactive) |
| CATTPCSGVWAGNASASA [HC1910] | -0.00612 (inactive) | 1.65 | 0.601 (inactive) |
| CAETVVCCSMAGNASASA [HC2138] | 0.723 (inactive) | 1.46 | 0.375 (inactive) |
| CALSRRLKRAAGNASASA [FS-460] | 12.9 (active) | 10.6 (active) | 7.76 (active) |
| CARSKRQLRRAGNASASA [FS-2305] | 5.77 (active) | 8.83 (active) | 9.3 (active) |
| CARSKRSRLLAGNASASA [FS-3208] | 2.35 | 5.37 (active) | 6.91 (active) |
| CARSELSPLLAGNASASA [HC490] | 0.997 (inactive) | -1.17 (inactive) | 0.877 (inactive) |

| Sequence | furin cleavage Z-score (7.5 min) | furin cleavage Z-score (15 min) | furin cleavage Z-score (30 min) |
| --- | --- | --- | --- |
| CARSVRARLLAGNASASA [HC1623] | -0.453 (inactive) | 0.839 (inactive) | -0.225 (inactive) |
| CALPATQLRRAGNASASA [HC287] | -0.751 (inactive) | -1.22 (inactive) | -0.432 (inactive) |
| CARSKRSALRAGNASASA [FS-1930] | 8.67 (active) | 9.74 (active) | 9.58 (active) |
| CARSKRRHRTAGNASASA [FS-3086] | 5.67 (active) | 4.65 (active) | 6.42 (active) |
| CARSKRPPLVAGNASASA [FS-3085] | -1.04 (inactive) | 1.04 | 0.266 (inactive) |
| CALTVTQLLRAGNASASA [HC1136] | -0.529 (inactive) | 1.28 | -0.0718 (inactive) |
| CATPVNSWLGAGNASASA [HC1572] | -0.962 (inactive) | 0.658 (inactive) | -0.136 (inactive) |
| CADQMWKCLIAGNASASA [HC963] | -0.00547 (inactive) | 0.512 (inactive) | 0.111 (inactive) |
| CAEVPCHRASAGNASASA [HC2383] | -0.108 (inactive) | 1.91 | 1.32 |
| CAMLVCGDDLAGNASASA [HC1527] | -1.47 (inactive) | -2.12 (inactive) | -1.71 (inactive) |
| CARMKRDTSLAGNASASA [FS-2354] | 12.7 (active) | 14.2 (active) | 10.6 (active) |
| CARSKRLMKRAGNASASA [FS-3264] | 7.59 (active) | 8.33 (active) | 6.04 (active) |
| CARSKRSTLLAGNASASA [FS-3171] | 6.63 (active) | 9.65 (active) | 8.72 (active) |
| CARSKRLLSDAGNASASA [FS-2524] | 1.69 | 0.376 (inactive) | 1.96 |
| CAAPITAYAQAGNASASA [HC674] | -1.65 (inactive) | -1.79 (inactive) | -0.691 (inactive) |
| CAGIYRFVAPAGNASASA [HC909] | -1.23 (inactive) | -0.739 (inactive) | -0.847 (inactive) |
| CARVPRTVLPAGNASASA [FS-1801] | 1.52 | 0.946 (inactive) | 3.87 (active) |
| CARQGRGSDPAGNASASA [FS-2583] | -1.86 (inactive) | -0.176 (inactive) | 0.17 (inactive) |
| CARIARFVLPAGNASASA [FS-2683] | 2.58 | 2.47 | 6.22 (active) |
| CARVRRAVLPAGNASASA [FS-2536] | 8.16 (active) | 9.49 (active) | 9.52 (active) |
| CARVRRHSDPAGNASASA [FS-2406] | 10.2 (active) | 8.54 (active) | 6.84 (active) |
| CARIARVVLQAGNASASA [FS-2028] | -0.514 (inactive) | -0.914 (inactive) | 1.2 |
| CATTQWQVLPAGNASASA [HC495] | -0.0417 (inactive) | 1.36 | 0.907 (inactive) |
| CARVPRKVQPAGNASASA [FS-3121] | -0.302 (inactive) | 1.08 | 0.984 (inactive) |
| CARVRRRGSPAGNASASA [FS-2108] | -0.273 (inactive) | 2.05 | 2 |
